Screening data (PubChem BioAssay)
Hits are enriched below; roughly 9% of the tested compounds scored in any of these assays.
BAZ2B inh – blocks human BAZ2B. Q9UIF8. AlphaScreen BAZ2B-H3K14Ac peptide displacement. Potency, µM (highest dose often 114 µM), without a hit: at the top dose activity change, negative = inhibition, actives largely listed as inhibitors. 360,000 compounds, 4.4% hits. AID 504333; also: % is scaled to controls: 0 for no effect and ±100 for the full control effect; nearly all actives have a fitted effect of over 60% in size
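AlphaScreen luminescence quantifies BAZ2B engagement of H3K14Ac peptide; the protein and biotinylated peptide are both at 50 nM final, buffer PBS pH 7.4 with 0.01% Tween-20, all steps at room temperature.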
HP1b chromo inh – blocks HP1-beta chromodomain binding to methylated histone tails; Potency, µM (series often up to 114 µM), inactives show at the top dose activity change, negative = inhibition, actives largely listed as inhibitors; P83916; AlphaScreen HP1-beta / biotin-H3K9me3 peptide binding; AID 540317; 390,000 compounds, 0.56% hits; also: nearly all actives have a fitted effect of over 70% in size
Target sequence (P83916 whole entry, looked up): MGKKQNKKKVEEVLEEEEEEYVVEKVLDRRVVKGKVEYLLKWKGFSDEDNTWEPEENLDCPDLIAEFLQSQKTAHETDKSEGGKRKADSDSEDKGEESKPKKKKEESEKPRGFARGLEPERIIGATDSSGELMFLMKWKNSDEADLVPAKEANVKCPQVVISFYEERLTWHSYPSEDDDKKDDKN
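AlphaScreen: HP1-beta (50 nM) preformed 30 min with biotin-H3(1-18)K9me3 peptide (50 nM) in PBS pH 7.4, 0.01% Tween-20. Compound added for 30 min at RT, then streptavidin donor/nickel chelate acceptor beads (10 ug/mL) for 30 min.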
ALOX12 inh – blocks human arachidonate 12S-lipoxygenase. P18054. purified 12hLO, xylenol orange hydroperoxide absorbance. Potency, µM (highest dose often 108 µM), without a hit: top-dose activity change, negative = inhibition, actives largely listed as inhibitors. 580,000 compounds, 1.1% hits. AID 1671190; also: % is scaled to controls: 0 for no effect and ±100 for the full control effect
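Purified human 12hLO at 150 nM in 25 mM Hepes, 0.01% Triton X-100, pH 7.0, preincubated 15 min at room temperature with compound. Reaction started with 40 uM arachidonic acid, 30 min at room temperature. Hydroperoxide measured by Fe-xylenol orange, 573/405 nm absorbance ratio.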
PLK1 PBD inh – inhibitors of human PLK1 polo-box domain binding; Plk1 PBD binding of FITC phosphopeptide, fluorescence polarization; AID 720504; 360,000 compounds, 2.8% hits; Potency, µM, without a hit: max response, negative = inhibition, hits mostly inhibitors; P53350; also: series mostly up to about 57 µM; % is scaled to controls: 0 for no effect and ±100 for the full control effect; nearly all actives have a fitted effect of over 65% in size
JMJD2A Tudor – JMJD2A Tudor domain (human) inhibition. O75164. AlphaScreen JMJD2A-Tudor / H3K4me3 peptide binding. Potency, µM (top dose mostly 114 µM), for the others: at the highest dose activity change, negative = inhibition, most hits filed as inhibitors. 390,000 compounds, 4.4% hits. AID 504339; also: % is scaled to controls: 0 for no effect and ±100 for the full control effect; nearly all actives have a fitted effect of over 50% in size
G9a inh – G9a (human) methyltransferase inhibition | G9a H3K9 monomethylation, AlphaScreen, 2 h | Q96KQ7 | 350,000 compounds, 8.8% hits | Potency, µM (titrated, usually from 102 µM), without a hit: top-dose activity, negative = inhibition, most hits filed as inhibitors; also: % is scaled to controls: 0 for no effect and ±100 for the full control effect; nearly all actives have a fitted effect of over 75% in size
Target sequence (Q96KQ7 913-1193 limits assumed): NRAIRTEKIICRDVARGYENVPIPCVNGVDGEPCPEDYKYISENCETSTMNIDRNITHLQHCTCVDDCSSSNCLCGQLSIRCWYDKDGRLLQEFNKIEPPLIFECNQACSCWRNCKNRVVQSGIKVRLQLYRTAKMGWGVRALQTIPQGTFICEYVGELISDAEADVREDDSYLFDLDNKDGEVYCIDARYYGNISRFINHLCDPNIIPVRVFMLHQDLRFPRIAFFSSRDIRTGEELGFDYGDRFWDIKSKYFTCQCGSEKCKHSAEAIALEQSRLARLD
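Chemiluminescent proximity detection of H3K9 monomethylation, read after 10 min bead incubation in the dark. Reaction: 20 nM G9a, 500 nM biotin-H3K9 peptide, 20 uM SAM cofactor, 2 h, room temperature, following 15 min enzyme-compound preincubation.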
Active calls of the source: *; ? = inconclusive; / = no result shown; ! = not confirmed by another sample; [ ] = dose if it differs, or a comment. Calls follow the shape of the dose curve; as a rule, active = well fitted curve in the direction sought with a large enough effect; inconclusive = small, poorly fitted or top-dose-only effect, or another doubt; inactive = no such curve, though single readings can be large; an effect the other way counts as inactive or inconclusive. Potency is read from the fitted curve at half-maximal effect.

SMILES	BAZ2B inh	HP1b chromo inh	ALOX12 inh	PLK1 PBD inh	JMJD2A Tudor	G9a inh
C[C@@H]1O[C@H](C[N+](C)(C)C)C[C@H]1O	/	/	-3.0%	/	/	15.8µM*!
COc1ccc(OC(=O)N(C)C[C@H]2OCc3cnnn3CCCC(=O)N([C@@H](C)CO)C[C@H]2C)cc1	/	/	-0.6%	-6.5%	/	/
Clc1cccc(C2NCc3ccccc3-n3cccc32)c1 (stereo unspecified)	-34.1%	-21.0%	?	29.9µM*	-5.9%[11.4 µM]	-6.0%
O=C1NC(=O)N(Cc2ccc(F)cc2)C(=O)/C1=C\c1ccc(N2CCCC2)cc1	?	-17.8%	6.0%	1.5µM*	?	44.7µM*
O=c1c2ccccc2nc(-c2cccs2)n1-c1ccccc1	-23.2%	19.6%	185.4%	-4.8%	9.1%	18.3%
CCOCCCn1c(N)c(C(=O)Nc2sc3c(c2C(=O)OC)CCCC3)c2nc3ccccc3nc21	?	6.5%	4.6%	0.5%	-31.4%	5.62µM*
O=c1[nH]c(=O)n(-c2cccc(F)c2)c(O)c1/C=C1\C=Nc2ccccc21	6.5%	32.8%	-13.9%	?	-1.4%	-12.4%
O=C(NCc1ccc(F)cc1)[C@H]1CN2CC[C@H]1C[C@@H]2Cn1cc(CC2CCCCC2)nn1	/	/	16.6%	/	/	/
CCOc1cccc(N2C(=O)/C(=C/c3ccco3)C(=O)NC2=S)c1	31.6µM*	20µM*	11.2µM*	11.9µM*	22.4µM*	14.1µM*
CCOC(=O)c1cccc(C2=C(CNC(=O)c3cccnc3)[C@H]3CC[C@@H](C2)N3Cc2ccccc2)c1	/	/	2.7%	-6.4%	/	/
CN(CCc1ccccc1)Cc1c[nH]c2ccccc12	?	-9.2%	?	-16.0%	?	3.16µM*
COC(=O)Cn1cc(C=C2C(=O)NC(=O)NC2=O)c2ccccc21	-8.7%	23.3%	-18.9%	?	-13.0%	?
CN1CCN(C(=O)COc2ccc3ccccc3c2Br)CC1	4.7%	16.1%	2.3%	-3.1%	-10.4%	8.3%
COc1cccc(CCNCc2c(F)cccc2F)c1	39.8µM*	?	-25.7%	?	?	7.94µM*
C=C(C=O)CC1CC(O)[C@]2(C)OC3CC4OC5C[C@]6(C)O[C@]7(C)CCC8OC9C[C@]%10(C)OC%11C(C)=CC(=O)OC%11CC%10OC9C[C@@H](C)C8OC7CC6O[C@]5(C)CC5OC5C4OC3CC2O1 (stereo partly specified)	-6.5%	5.3%	/	-28.2%	-20.1%	-11.8%[59 µM]
Clc1ccc(OCCCN2CCCC2)cc1Cl	?	?	-34.8%	-0.5%	3.98µM*	10µM*
C1CN2CCC1CC2	/	/	-4.9%[22.9 µM]	/	/	/
CN1C(=O)/C(=C\N2CCc3ccccc32)C(=O)NC1=S	-8.4%	-2.2%	-21.9%	3.8%	?	?
CCOP(=O)(OCC)OCC	5.3%	5.4%	3.4%	-13.7%	-23.4%	-1.7%[0.501 µM]
CN(C)c1ccc(C(O)P(=O)(OCc2ccccc2)c2ccc(N(C)C)cc2)cc1 (stereo unspecified)	39.8µM*	?	?	-16.9%	89.1µM*	14.9%[12.7 µM]
Cc1cccc(-n2c(-c3cccs3)nc3ccccc3c2=O)c1	79.4µM*	12.7%	?	7.0%	?	0.1%[59 µM]
CCN(CC)CCN=Cc1c(O)n(CCC2=CCCCC2)c(=O)[nH]c1=O	-4.9%	26.4%	-0.5%	-8.6%	-21.4%	-41.4%[12.7 µM]
CCOc1ccccc1CNCCc1ccccc1	/	/	-7.6%	/	/	/
COC(=O)C1=C(c2ccc(F)cc2OCc2ccccc2)C[C@@H]2CC[C@H]1N2C(=O)NCc1cccc(OC)c1	-2.0%	3.7%	-0.3%	-8.0%	-25.0%	-9.0%[2.33 µM]
CN1C(=O)NC(=O)[C@]2(Cc3ccccc3N3CCN(c4ccccc4)CC32)C1=O (stereo partly specified)	-28.4%	11.3%	-23.6%	-16.1%	-33.1%	3.16µM*
SMILES	BAZ2B inh	HP1b chromo inh	ALOX12 inh	PLK1 PBD inh	JMJD2A Tudor	G9a inh
NS(=O)(=O)c1cc(C(=O)OCC(=O)Nc2ccc3[nH]c(=O)[nH]c3c2)ccc1Cl	-6.2%	33.3%	-28.4%	3.6%	-2.9%	1.41µM*
O=C1[C@H]2[C@@H](C3CC3)N3C(=O)CN(CC4CC4)C(=O)[C@@]3(Cc3ccccc3)[C@H]2C(=O)N1c1ccccc1	/	45.2%	4.5%	-1.6%	-10.1%	/
NC(=O)c1cc([N+](=O)[O-])cc([N+](=O)[O-])c1	/	48.0%	24.3%	-15.9%	-17.2%	-16.6%[2.33 µM]
CC1OC(C[N+](C)(C)C)CC1O (stereo unspecified)	13.6%	17.1%	-0.3%	-1.4%	-8.3%	1.9%[59 µM]
CCOc1cccc(OCCOCCN2CCCC2)c1	?	?	?	-2.6%	7.94µM*	?
O=C(/C=C/c1ccc2c(c1)OCO2)c1c(O)n(CCc2ccccc2)c(=O)[nH]c1=O	-0.8%	16.9%	?	?	-24.7%	-6.3%
CCOc1ccc(CN(CCc2ccc3c(c2)OCO3)Cc2ccc(CC)cc2)cc1	70.8µM*	-21.5%	?	/	22.4µM*	?
Cc1ccc2nsnc2c1NS(=O)(=O)c1c(C)ccc2nsnc12	?	20.0%	?	-8.5%	-27.1%	50.1µM*
O=C(CCS(=O)NCc1ccccc1)NCc1ccccc1 (stereo unspecified)	-5.9%	/	/	/	/	17.8µM*
CCOC(=O)C(O)(c1ccc(NC(=O)Oc2ccccc2)cc1)C(F)(F)F (stereo unspecified)	3.0%	3.5%	-4.8%	?	-14.8%	21.4%[59 µM]
O=C(NC(Oc1ccccc1)C(Cl)(Cl)Cl)c1ccccc1 (stereo unspecified)	3.5%	32.7%	?	-14.9%	2.1%	-3.9%[59 µM]
COc1cccc(Cn2c(=O)oc3ccccc32)c1	11.5%	41.5%	5.9%	-0.3%	9.1%	20.4%
O=C(c1ccc2c(c1)ncn2C1CCCCCC1)N1CCC2(CC1)OCCO2	2.5%	36.5%	261.9%	-3.6%	-35.2%	/
C[N+](C)(C)c1ccccc1	-12.7%	17.5%	?	1.2%	?	20µM*
O=C(c1ccc2nc(-c3ccco3)c(-c3ccco3)nc2c1)N1CCC2(CC1)OCCO2	56.2µM*	-9.5%	/	-27.6%	89.1µM*	?
CCN(CC)c1ccc(/C=C2\C(=O)NC(=S)N(c3ccc(OC)cc3OC)C2=O)o1	/	-15.1%	/	121.3%	-25.7%	/
C=CC[N+](C)(C)c1ccc(CCC(=O)CCc2ccc([N+](C)(C)CC=C)cc2)cc1	-13.3%	29.4%	-0.3%	-3.8%	-3.6%	15.8µM*
Cn1cnc(S(=O)(=O)N2[C@H]3CC[C@@H]2c2cnc(-c4ccccc4)nc2C3)c1	/	/	13.5%	/	/	/
